Among the data in PubChem BioAssay (EPA / NIEHS) are outcome and AC50 values, retold here.

A short description of assay [1]: APR_HepG2_MicrotubuleCSK_72hr: Apredica 72-hour HepG2 Assay for Microtubule CSK Stabilty (AID 2282919). Particulars: HepG2 microtubule cytoskeleton, high-content imaging, actives raise or lower the signal. The procedure, abridged:
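HepG2, 72 hr cmpd exposure, 0.39–200 uM (10 pts, duplicate), 0.5% DMSO. 3.7% formaldehyde fix, 0.5% Triton perm, anti-alpha-tubulin/Cy5 plus Hoechst. HCS fluorescence intensity; bidirectional fit vs DMSO baseline; taxol as positive control.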

The nature of assay [2]: APR_HepG2_P-H2AX_24hr: Apredica 24-hour HepG2 Assay for H2AX Phosphorylation (AID 2282920). Particulars: high-content imaging, actives raise or lower the signal. The procedure, abridged: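 HepG2, 24 hr, cpd 0.39–200 uM (10 conc, duplicate), DMSO 0.5% v/v final. Fix 3.7% formaldehyde, Triton X-100 permeabilize, anti-phospho-H2A.x 1:200 + Hoechst 2 ug/mL. Imaged, bidirectional fit vs DMSO.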

Assay [3] in a line: APR_HepG2_StressKinase_72hr: Apredica 72-hour HepG2 Assay for Stress Kinase (AID 2282921). Particulars: HepG2 stress kinase (phospho-c-Jun) imaging, actives raise or lower the signal. The procedure, abridged: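 After a 72 h compound treatment spanning 0.39 to 200 uM, formaldehyde-fixed cells are labelled for phosphorylated c-Jun and nuclei, imaged by automated fluorescence microscopy, and activity is fitted in both directions relative to DMSO controls.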

A short description of assay [4]: APR_HepG2_StressKinase_24hr: Apredica 24-hour HepG2 Assay for Stress Kinase (AID 2282922). Particulars: HepG2 stress kinase (phospho-c-Jun) imaging, actives raise or lower the signal. The procedure, abridged: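 Read-out: phospho-c-Jun immunofluorescence (Cy3 secondary) quantified by high-content imaging at 20x, nuclei defined by Hoechst 33342. Human HepG2 liver cells dosed 24 hr, 0.39–200 uM, DMSO 0.5% v/v; gain or loss of signal fitted relative to DMSO.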

The nature of assay [5]: APR_HepG2_MitoMass_72hr: Apredica 72-hour HepG2 Assay for Mitochondrial Mass (AID 2282924).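 Further: MitoTracker Red CMXRos stain intensity per cell imaged as mitochondrial mass.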 Particulars: high-content imaging, actives raise or lower the signal. The procedure, abridged: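 Read-out: MitoTracker Red fluorescence intensity from automated imaging (20x, six fields per well) in human HepG2 liver cells. Dosing ran 72 hr, 0.39–200 uM, 0.5% DMSO; bidirectional curve fitting versus DMSO baseline.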

The nature of assay [6]: APR_HepG2_NuclearSize_72hr: Apredica 72-hour HepG2 Assay for Nuclear Size (AID 2282925). Particulars: high-content imaging, actives raise or lower the signal. The procedure, abridged:
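Read-out: nuclear diameter from Hoechst 33342 images (ArrayScan, 20x, six fields/well), via cell-cycle image analysis. HepG2 were dosed 0.39–200 uM for 72 hr in 0.5% DMSO. Bidirectional fit relative to DMSO.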

Assay [7] in a line: ATG_CRE_CIS: Attagene CIS-FACTORIAL HepG2 Assay for human cAMP Responsive Element (CRE) binding protein 3 (AID 2282926). Particulars: HepG2 CRE cis-reporter, Attagene multiplexed mRNA; actives raise or lower the signal. The procedure, abridged:
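Assay format: transient reporter transfection of HepG2, 24 h treatment, total RNA isolation with DNase I step. Reporter abundance read by fluorescence after PCR and capillary separation; DMSO-normalised gain or loss fitting.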

For assay [8], the target named is CCAAT/enhancer-binding protein beta (Homo sapiens) (UniProt P17676). In words: ATG_C_EBP_CIS: Attagene CIS-FACTORIAL HepG2 Assay for human CCAAT/Enhancer Binding Protein (C/EBP) beta (AID 2282927). Particulars: HepG2 Attagene cis-factorial transcription factor reporter; actives raise or lower the signal. The procedure, abridged:
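HepG2 transiently transfected with multiplexed reporter units under cis-regulatory promoters reporting endogenous C/EBPb activity. After 24 h exposure, reporter mRNA assayed by RT-PCR, fluorescent labelling, HpaI digestion and capillary electrophoresis; bidirectional fitting versus DMSO.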

The nature of assay [9]: ATG_CMV_CIS: Attagene CIS-FACTORIAL HepG2 Assay for human CMV (Internal Marker) (AID 2282928).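 Further: endpoint acts as a background internal control marker rather than a target.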 Particulars: HepG2 CMV promoter reporter, transcription factor profiling; actives raise or lower the signal. The procedure, abridged: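 24 h chemical treatment, HepG2 with transient multi-reporter transfection; RNA → oligo(dT) RT → PCR → 6-FAM extension → HpaI digest → CE fluorescence. Bidirectional fit, DMSO negative control.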

Assay [10] can be described thus: ATG_DR4_LXR_CIS: Attagene CIS-FACTORIAL HepG2 Assay for human Liver X Receptor (LXR), DR4 submotif (AID 2282929). Particulars: HepG2 Attagene DR4 cis-reporter, mRNA transcription; actives raise or lower the signal. The procedure, abridged: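 DR4 cis-reporter in HepG2, 24 h exposure. Detection: RT-PCR, 6-FAM labelling, CE fragment analysis. Endpoint fitted bidirectionally, DMSO = baseline.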

Assay [11] deals with Aryl hydrocarbon receptor (Homo sapiens) (UniProt P35869). In words: ATG_Ahr_CIS: Attagene CIS-FACTORIAL HepG2 Assay for human Aryl Hydrocarbon Receptor (Ahr) (AID 2282930). Particulars: HepG2 AhR cis-factorial reporter transcription; actives raise or lower the signal. The procedure, abridged: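 HepG2 cells transiently transfected with cis-element-driven multiplexed reporter units; endogenous AhR activity read as reporter mRNA 24 h after dosing, via RT-PCR, 6-FAM labelling, HpaI digestion and capillary electrophoresis. Bidirectional fit relative to DMSO.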
Aryl hydrocarbon receptor (Homo sapiens), sequence (P35869 whole entry, looked up): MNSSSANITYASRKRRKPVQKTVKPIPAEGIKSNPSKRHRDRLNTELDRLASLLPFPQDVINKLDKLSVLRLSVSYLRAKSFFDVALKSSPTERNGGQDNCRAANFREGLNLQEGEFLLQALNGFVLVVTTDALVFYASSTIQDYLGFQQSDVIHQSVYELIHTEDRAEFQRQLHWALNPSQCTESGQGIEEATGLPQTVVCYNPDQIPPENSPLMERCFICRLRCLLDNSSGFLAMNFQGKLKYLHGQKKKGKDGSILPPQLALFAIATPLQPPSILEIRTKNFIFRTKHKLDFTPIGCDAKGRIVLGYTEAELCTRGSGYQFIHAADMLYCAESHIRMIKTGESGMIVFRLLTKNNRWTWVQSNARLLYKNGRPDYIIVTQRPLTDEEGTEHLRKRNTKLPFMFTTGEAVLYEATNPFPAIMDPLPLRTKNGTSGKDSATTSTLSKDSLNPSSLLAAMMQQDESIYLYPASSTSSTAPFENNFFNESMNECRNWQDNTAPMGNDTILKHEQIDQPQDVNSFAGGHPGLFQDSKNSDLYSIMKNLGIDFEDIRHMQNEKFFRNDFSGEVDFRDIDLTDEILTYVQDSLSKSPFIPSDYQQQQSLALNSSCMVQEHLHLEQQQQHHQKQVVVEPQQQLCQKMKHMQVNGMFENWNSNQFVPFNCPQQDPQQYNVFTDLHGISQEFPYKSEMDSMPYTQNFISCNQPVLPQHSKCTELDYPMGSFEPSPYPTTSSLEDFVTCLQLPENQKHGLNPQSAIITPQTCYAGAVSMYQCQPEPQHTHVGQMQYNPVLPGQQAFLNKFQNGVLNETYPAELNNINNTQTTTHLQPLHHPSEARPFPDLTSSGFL

Assay [12] is described as follows: ATG_AP_1_CIS: Attagene CIS-FACTORIAL HepG2 Assay for human Activator Protein 1 (AP-1) (AID 2282931). Particulars: HepG2 Attagene cis-factorial AP-1 reporter mRNA; actives raise or lower the signal. The procedure, abridged: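 Cis-regulated reporter units transiently expressed in HepG2 report endogenous transcription-factor activity. Signal: reporter mRNA at 24 h, via RT-PCR and fluorescent capillary electrophoresis. Endpoint derived by bidirectional fitting, DMSO as negative control.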

Assay [13] is described as follows: ATG_AP_2_CIS: Attagene CIS-FACTORIAL HepG2 Assay for human Activator Protein 2 (AP-2) (AID 2282932). Particulars: HepG2 AP-2 cis-reporter, Attagene transcription factor profiling; actives raise or lower the signal. The procedure, abridged:
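Liver-derived HepG2 line, cis-reporter system measuring endogenous factors; 24 h dosing; reporter mRNA detected by fluorescent RT-PCR and capillary electrophoresis.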

Assay [14] is described as follows: ATG_BRE_CIS: Attagene CIS-FACTORIAL HepG2 Assay for human Bone Morphogenetic Protein (BMP) Response Element (BRE) (AID 2282933). Particulars: HepG2 BMP response element reporter, Attagene transcription factor profiling; actives raise or lower the signal. The procedure, abridged: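 Transient MRTU transfection of human HepG2 liver cells; 24 h compound treatment; total RNA isolated, reverse-transcribed, PCR-amplified, 6-FAM labelled, HpaI-cut, capillary electrophoresis. DMSO = negative control/baseline, bidirectional fit.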

Assay [15] has as its target Transcription factor E2F1 (Homo sapiens) (UniProt Q01094). In words: ATG_E2F_CIS: Attagene CIS-FACTORIAL HepG2 Assay for human E2F Transcription Factor 1 (AID 2282935). Particulars: HepG2 Attagene cis-reporter, E2F reporter RNA transcripts; actives raise or lower the signal. The procedure, abridged: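 Liver-derived HepG2 cells expressing transfected promoter-driven reporter units received test chemical for 24 hours. Signal gains or losses were fitted bidirectionally against DMSO.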

The nature of assay [16]: ATG_E_Box_CIS: Attagene CIS-FACTORIAL HepG2 Assay for human Enhancer Box (E-box) (AID 2282936). Particulars: HepG2 E-box cis-reporter transcription, actives raise or lower the signal. The procedure, abridged: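 In this cell-based setup, HepG2 cells bearing transfected promoter-driven reporter units were exposed to chemicals for 24 h; reporter transcripts were amplified, 6-FAM-labelled, cut with HpaI and sized by capillary electrophoresis.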

A short description of assay [17]: ATG_M_61_CIS: Attagene CIS-FACTORIAL HepG2 Assay for M61 Transcription Factor (Internal Marker) (AID 2282937). Particulars: HepG2 Attagene CIS-FACTORIAL M61 internal marker reporter; actives raise or lower the signal. The procedure, abridged:
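Background-control endpoint: HepG2 cells with cis-regulated reporter constructs, 24 h exposure, reporter mRNA detected via fluorescent primer extension and capillary electrophoresis; values from bidirectional fitting with DMSO baseline.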

A short description of assay [18]: ATG_EGR_CIS: Attagene CIS-FACTORIAL HepG2 Assay for human Early Growth Response 1 (EGR1) (AID 2282938). Particulars: HepG2 Attagene CIS-FACTORIAL EGR reporter mRNA; actives raise or lower the signal. The procedure, abridged:
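Endpoint derived by bidirectional fitting versus DMSO vehicle. Method: cis-promoter reporter units transfected into HepG2, 24 h dosing, RNA isolation, RT-PCR with 6-FAM primer extension and HpaI digestion, then capillary electrophoresis fluorescence detection.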

Assay [19] concerns the target Retinoic acid receptor alpha (Homo sapiens) (UniProt P10276). Kind of assay: ATG_DR5_RAR_CIS: Attagene CIS-FACTORIAL HepG2 Assay for human Retinoic Acid Receptor Alpha (RARE), DR5 submotif (AID 2282934).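 On AC50: reporter responds to endogenous RAR alpha beta and gamma in HepG2 not RARA alone.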 Particulars: HepG2 Attagene cis-factorial RARE DR5 reporter, mRNA; actives raise or lower the signal. The procedure, abridged: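 HepG2 cells transiently transfected with multiplexed reporter units; DR5 cis-element drives reporter through endogenous transcription factors. After 24 h dosing, reporter mRNA quantified by RT-PCR, fluorescent labeling, HpaI digestion and capillary electrophoresis; bidirectional fitting versus DMSO.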

Broadly, the AC50 is the midpoint of the concentration-response curve, whichever way the signal moves.

Calls of active or inactive are those of the source. How the source made its calls: active means hit-call score of the fitted dose curve at least 0.9, where 1 is the maximum; inactive means score below 0.9.

CCAAT/enhancer-binding protein beta (Homo sapiens), sequence (P17676 whole entry, looked up): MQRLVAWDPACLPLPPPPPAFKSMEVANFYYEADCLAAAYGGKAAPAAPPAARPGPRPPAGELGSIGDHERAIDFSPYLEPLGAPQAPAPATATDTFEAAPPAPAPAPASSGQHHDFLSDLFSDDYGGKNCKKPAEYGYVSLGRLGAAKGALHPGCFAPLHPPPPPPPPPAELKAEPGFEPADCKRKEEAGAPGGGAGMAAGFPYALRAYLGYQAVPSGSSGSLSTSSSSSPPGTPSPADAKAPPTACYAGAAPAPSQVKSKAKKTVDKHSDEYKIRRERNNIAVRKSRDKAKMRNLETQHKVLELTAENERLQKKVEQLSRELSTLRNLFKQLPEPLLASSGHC
Retinoic acid receptor alpha (Homo sapiens), sequence (P10276 whole entry, looked up): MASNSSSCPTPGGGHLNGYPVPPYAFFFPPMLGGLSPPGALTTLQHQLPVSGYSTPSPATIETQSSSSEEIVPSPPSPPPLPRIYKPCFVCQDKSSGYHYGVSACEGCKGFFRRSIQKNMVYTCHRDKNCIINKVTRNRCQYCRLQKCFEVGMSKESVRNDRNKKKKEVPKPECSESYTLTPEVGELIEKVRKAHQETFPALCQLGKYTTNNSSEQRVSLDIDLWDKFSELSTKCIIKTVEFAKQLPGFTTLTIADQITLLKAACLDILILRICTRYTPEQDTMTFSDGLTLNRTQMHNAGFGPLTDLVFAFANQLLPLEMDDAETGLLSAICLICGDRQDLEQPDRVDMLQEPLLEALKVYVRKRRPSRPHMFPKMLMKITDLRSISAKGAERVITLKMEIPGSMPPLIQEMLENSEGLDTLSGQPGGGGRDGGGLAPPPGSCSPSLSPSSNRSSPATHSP
Transcription factor E2F1 (Homo sapiens), sequence (Q01094 whole entry, looked up): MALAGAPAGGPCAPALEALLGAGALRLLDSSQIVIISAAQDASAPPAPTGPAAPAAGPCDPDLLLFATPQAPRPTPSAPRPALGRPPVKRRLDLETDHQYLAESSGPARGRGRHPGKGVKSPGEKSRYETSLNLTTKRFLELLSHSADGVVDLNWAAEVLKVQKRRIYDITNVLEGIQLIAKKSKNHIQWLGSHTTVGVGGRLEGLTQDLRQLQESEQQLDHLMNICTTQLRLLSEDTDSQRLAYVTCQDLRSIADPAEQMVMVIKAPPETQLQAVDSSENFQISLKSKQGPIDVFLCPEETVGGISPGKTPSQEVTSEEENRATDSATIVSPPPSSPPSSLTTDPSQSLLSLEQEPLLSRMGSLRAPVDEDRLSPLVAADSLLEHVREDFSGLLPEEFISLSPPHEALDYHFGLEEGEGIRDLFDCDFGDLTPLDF

As for `N#Cc1cccnc1`, the compound was classed as inactive in [1], in [2], in assay [3], in assay [4], in assay [5] and in assay [6]. Further, the call in [7], in assay [8], in assay [9], in [10], in assay [11] and in assay [12] was inactive. Besides, the compound was classed as inactive in assay [13], in assay [14], in assay [15], in assay [16], in assay [17] and in assay [18].

With `CN(C)CCN(C)C`, the compound was classed as inactive in [7], in [8], in assay [9], in [10], in assay [11] and in assay [12]. Also, the result in assay [13], in assay [14], in [19], in [15], in [16] and in assay [17] was inactive. Moreover, the compound was called inactive in assay [18].

For the compound `C[C@@H]1O[C@@H](O[C@H]2C[C@@H](O)[C@]3(CO)[C@H]4[C@H](O)C[C@]5(C)[C@@H](C6=CC(=O)OC6)CC[C@]5(O)[C@@H]4CC[C@]3(O)C2)[C@H](O)[C@H](O)[C@H]1O`, the AC50 is 512 nM (active) in assay [7]; 71.6 nM (active) in [8]; 207 nM (active) in [10]; 215 nM (active) in assay [12]; 119 nM (active) in assay [13]; 155 nM (active) in [19]. Further, the AC50 in [18] was 71.6 nM (active). Also, the outcome in [9], in assay [11], in assay [14], in assay [15], in assay [16] and in [17] was inactive.

Turning to `CCCCCCCCCCCCc1cccc(S(=O)(=O)O)c1`, the compound was called inactive in assay [1], in [2], in assay [3], in assay [4], in [5] and in assay [6]. For the same compound, the compound was classed as inactive in [7], in assay [8], in assay [12], in assay [13], in [14] and in [15]. Besides, the outcome in assay [16], in [17] and in assay [18] was inactive. Moreover, the AC50 in [10] was 30000 nM (active); in assay [19], 39800 nM (active).
